From the supplement of paper PMC11732987, “Enantioselective OTUD7B fragment discovery through chemoproteomics screening and high-throughput optimisation” (Communications Chemistry, 2025)

Experiments:
Experiment in all cases: log2 ratio of Biotin-Ahx-Ub-VS probe labelling (fragment/DMSO); higher = less target engagement (more negative = stronger competition), active = hit call of the paper (q ≤ 0.05, log2 ratio ≤ -1)
Details in all cases: compound concentration: 200 uM; treatment time: 3 h
[1] = target: T1, USP19 (UniProt O94966)
T1 sequence (whole entry): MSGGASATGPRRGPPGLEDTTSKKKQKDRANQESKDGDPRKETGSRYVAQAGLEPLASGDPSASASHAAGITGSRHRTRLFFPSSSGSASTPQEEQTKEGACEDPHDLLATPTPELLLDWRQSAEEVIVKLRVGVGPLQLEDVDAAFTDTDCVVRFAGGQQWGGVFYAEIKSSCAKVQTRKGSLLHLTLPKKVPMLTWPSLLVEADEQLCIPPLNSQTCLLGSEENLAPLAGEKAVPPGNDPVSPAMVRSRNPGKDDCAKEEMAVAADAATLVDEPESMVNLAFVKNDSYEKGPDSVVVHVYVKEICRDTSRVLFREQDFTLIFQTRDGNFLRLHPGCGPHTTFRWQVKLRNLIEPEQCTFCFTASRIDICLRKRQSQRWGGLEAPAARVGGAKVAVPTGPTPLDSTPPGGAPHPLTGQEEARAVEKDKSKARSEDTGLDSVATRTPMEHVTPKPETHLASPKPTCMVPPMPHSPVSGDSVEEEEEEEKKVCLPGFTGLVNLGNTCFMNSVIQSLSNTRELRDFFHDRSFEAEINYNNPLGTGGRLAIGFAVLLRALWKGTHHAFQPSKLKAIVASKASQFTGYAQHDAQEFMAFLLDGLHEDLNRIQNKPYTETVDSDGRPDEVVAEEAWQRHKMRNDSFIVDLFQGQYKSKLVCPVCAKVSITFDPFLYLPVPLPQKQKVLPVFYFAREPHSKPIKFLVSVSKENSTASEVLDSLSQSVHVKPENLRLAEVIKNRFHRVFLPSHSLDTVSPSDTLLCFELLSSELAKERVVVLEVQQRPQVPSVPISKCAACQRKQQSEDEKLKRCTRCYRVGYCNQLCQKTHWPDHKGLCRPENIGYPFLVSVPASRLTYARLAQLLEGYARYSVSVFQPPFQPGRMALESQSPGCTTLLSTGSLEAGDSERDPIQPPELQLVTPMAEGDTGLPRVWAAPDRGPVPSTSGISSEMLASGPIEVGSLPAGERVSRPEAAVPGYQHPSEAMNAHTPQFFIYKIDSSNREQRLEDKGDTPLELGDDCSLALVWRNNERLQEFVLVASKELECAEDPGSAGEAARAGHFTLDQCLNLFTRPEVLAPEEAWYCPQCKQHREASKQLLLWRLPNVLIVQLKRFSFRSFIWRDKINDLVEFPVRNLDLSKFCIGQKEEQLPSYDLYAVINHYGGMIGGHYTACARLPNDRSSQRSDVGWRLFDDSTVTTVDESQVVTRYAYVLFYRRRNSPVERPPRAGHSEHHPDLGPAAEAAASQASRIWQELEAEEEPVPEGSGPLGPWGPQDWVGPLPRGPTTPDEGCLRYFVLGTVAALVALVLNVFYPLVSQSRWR
Summary of the method: (§1)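 Each value is an average log2 ratio of fragment to vehicle, tested by unpaired t-test. The underlying Spectronaut label-free quantities were global-median-normalised, and only proteins with ≥2 unique peptides were included. Triplicate HEK293T lysate samples (495 µg) were exposed to fragment at 200 µM or vehicle for 3 h, then to Biotin-Ahx-Ub-VS at 0.5 µM final for 1 h, before NeutrAvidin enrichment of labelled DUBs, LysC and trypsin digestion, and diaPASEF LC-MS/MS.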

[2] = target: T2, USP22 (UniProt Q9UPT9)
T2 sequence (whole entry): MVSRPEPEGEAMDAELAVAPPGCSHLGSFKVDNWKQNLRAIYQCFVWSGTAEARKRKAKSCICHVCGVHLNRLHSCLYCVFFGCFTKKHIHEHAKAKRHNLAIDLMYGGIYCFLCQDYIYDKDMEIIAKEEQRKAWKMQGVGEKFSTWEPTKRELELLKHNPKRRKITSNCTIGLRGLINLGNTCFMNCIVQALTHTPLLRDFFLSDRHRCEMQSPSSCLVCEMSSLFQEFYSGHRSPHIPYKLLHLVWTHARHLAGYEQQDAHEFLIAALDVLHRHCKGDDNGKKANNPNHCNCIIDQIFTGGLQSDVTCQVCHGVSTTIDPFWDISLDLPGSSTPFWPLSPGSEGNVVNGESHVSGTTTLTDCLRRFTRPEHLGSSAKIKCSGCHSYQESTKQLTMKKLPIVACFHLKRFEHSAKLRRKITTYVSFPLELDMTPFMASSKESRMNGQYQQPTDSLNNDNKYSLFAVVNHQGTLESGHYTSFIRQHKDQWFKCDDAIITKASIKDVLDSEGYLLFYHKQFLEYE
Summary of the method: as §1

[3] = target: USP24 (UniProt Q9UPU5)
Chain of USP24 (Q9UPU5 whole entry): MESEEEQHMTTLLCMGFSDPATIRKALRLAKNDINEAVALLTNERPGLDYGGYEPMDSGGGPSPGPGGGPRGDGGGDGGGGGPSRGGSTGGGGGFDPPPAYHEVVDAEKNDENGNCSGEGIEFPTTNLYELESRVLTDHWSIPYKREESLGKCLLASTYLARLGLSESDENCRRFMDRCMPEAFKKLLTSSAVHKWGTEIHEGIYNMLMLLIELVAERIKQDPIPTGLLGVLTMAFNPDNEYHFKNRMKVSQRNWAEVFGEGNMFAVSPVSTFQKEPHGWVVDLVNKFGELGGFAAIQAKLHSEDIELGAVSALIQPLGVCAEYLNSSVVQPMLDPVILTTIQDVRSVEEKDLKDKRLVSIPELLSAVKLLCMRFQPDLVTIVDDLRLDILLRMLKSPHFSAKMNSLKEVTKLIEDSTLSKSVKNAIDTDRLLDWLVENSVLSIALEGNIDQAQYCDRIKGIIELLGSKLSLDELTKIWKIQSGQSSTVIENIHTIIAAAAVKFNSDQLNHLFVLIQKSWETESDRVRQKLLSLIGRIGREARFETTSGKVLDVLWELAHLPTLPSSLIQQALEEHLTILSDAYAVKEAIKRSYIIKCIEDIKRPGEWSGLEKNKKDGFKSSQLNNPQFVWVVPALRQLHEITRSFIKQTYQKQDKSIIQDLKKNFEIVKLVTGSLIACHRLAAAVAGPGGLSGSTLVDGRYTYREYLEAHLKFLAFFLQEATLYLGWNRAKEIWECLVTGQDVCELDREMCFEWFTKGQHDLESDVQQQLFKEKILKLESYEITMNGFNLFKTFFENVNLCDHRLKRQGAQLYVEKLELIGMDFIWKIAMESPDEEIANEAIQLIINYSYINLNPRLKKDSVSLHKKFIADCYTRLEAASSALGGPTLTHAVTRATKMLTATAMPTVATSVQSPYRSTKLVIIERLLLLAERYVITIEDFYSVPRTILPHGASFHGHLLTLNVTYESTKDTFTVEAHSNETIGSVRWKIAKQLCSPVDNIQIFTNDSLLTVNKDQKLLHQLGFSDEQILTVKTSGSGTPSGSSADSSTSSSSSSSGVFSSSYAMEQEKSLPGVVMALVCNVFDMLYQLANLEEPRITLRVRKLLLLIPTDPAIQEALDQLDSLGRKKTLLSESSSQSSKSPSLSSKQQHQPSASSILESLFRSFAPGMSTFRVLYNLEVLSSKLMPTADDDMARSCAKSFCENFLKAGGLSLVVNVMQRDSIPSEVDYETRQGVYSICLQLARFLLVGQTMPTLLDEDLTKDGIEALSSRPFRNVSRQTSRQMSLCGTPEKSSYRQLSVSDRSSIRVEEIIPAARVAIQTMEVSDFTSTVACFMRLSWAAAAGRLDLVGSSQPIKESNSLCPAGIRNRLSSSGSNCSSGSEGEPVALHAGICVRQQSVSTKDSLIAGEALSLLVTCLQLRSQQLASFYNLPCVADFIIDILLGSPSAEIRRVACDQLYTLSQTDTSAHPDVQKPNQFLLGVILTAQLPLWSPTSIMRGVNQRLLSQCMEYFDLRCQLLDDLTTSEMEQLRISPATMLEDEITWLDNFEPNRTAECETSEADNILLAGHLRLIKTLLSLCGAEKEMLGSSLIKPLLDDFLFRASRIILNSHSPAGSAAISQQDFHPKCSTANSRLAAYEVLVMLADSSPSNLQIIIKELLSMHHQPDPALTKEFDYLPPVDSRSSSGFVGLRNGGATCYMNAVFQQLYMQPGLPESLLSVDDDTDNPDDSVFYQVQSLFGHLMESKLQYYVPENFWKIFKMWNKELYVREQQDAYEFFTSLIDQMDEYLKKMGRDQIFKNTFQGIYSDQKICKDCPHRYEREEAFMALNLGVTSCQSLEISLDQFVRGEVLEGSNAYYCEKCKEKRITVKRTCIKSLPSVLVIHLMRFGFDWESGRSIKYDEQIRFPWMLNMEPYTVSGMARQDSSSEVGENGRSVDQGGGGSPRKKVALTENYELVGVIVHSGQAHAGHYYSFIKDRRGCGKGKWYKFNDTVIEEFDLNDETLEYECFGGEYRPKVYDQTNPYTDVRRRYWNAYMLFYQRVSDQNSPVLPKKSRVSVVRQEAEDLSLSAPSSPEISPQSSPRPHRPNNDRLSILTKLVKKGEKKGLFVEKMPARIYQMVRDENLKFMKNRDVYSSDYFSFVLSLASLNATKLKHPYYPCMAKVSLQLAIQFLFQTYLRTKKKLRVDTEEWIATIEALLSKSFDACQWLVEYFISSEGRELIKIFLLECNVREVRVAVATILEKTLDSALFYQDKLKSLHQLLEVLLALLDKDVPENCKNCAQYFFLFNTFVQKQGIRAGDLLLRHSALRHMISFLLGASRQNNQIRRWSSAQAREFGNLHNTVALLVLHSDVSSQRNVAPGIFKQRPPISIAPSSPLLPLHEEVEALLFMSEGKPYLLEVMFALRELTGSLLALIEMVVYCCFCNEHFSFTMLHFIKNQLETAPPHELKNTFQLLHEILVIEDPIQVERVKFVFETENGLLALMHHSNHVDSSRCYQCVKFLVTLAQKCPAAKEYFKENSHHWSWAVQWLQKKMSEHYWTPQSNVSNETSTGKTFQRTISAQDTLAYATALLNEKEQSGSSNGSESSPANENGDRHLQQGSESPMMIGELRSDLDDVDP
Summary of the method: as §1

[4] = target: T3, USP25 (UniProt Q9UHP3)
T3 sequence (whole entry): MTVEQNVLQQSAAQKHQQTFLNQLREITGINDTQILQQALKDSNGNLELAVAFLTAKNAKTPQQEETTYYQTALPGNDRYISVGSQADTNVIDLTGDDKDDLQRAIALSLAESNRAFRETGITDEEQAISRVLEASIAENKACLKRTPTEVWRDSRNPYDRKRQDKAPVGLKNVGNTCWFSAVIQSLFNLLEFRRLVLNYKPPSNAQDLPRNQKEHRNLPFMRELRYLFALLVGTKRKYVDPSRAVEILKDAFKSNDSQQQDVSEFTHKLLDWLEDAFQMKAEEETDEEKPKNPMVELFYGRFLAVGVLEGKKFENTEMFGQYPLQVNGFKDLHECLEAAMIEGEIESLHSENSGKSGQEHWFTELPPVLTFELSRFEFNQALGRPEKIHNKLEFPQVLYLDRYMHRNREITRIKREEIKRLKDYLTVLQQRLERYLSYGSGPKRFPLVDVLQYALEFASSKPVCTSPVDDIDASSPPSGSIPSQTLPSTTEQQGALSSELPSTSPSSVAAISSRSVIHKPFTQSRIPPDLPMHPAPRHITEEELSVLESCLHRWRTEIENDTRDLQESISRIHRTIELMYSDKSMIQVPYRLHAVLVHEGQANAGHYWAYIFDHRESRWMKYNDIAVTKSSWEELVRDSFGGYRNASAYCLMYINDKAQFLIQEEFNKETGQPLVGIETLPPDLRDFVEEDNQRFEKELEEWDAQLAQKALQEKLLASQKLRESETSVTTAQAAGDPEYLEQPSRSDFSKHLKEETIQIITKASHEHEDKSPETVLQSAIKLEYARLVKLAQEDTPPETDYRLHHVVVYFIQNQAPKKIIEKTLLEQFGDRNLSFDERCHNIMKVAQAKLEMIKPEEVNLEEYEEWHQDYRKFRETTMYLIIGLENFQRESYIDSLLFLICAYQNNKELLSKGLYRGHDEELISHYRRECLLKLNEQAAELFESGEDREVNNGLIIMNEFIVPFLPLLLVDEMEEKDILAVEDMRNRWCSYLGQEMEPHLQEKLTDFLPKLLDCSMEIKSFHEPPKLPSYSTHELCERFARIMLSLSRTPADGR
Summary of the method: as §1

[5] = target: T4, USP28 (UniProt Q96RU2)
T4 sequence (whole entry): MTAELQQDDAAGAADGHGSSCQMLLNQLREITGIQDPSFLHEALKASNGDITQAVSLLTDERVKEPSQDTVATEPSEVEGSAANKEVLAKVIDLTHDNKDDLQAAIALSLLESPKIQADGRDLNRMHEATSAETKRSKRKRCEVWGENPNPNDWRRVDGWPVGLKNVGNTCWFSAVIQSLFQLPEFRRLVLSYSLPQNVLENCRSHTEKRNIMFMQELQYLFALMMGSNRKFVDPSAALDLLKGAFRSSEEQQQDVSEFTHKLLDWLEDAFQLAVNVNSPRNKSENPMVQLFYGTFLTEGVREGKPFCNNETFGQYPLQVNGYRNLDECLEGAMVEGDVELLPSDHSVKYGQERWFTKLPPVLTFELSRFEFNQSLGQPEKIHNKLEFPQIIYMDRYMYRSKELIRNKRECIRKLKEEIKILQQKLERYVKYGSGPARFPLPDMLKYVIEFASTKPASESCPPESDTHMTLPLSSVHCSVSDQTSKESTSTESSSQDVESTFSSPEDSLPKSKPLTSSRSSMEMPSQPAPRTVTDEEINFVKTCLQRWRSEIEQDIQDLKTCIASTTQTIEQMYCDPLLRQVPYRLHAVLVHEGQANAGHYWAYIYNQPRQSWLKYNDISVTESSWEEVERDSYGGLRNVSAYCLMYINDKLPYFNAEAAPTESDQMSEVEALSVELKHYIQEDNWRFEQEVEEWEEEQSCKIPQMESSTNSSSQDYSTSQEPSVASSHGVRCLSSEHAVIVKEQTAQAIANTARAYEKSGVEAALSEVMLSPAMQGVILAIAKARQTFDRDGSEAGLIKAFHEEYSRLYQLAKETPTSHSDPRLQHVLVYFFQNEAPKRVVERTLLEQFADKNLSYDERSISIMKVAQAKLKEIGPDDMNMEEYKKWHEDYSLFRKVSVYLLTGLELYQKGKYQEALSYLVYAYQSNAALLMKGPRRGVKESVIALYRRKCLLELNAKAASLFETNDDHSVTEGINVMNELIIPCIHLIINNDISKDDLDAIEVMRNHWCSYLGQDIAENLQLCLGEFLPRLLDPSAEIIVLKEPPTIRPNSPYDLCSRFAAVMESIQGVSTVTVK
Summary of the method: as §1

Measured: log2 ratio of Biotin-Ahx-Ub-VS probe labelling

O=C(CCl)NCCC1COCCO1 (stereo not given)
inactive: [1] -0.207 | [2] 0.193 | [3] -0.21 | [4] -0.158 | [5] -0.225
